PubChem BioAssay (NCI)
Compounds without any hit were thinned out: in the full panel of roughly 83,000, 20% have a hit.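 Interpretation: 100, growth as untreated; towards 0, rising growth inhibition; 0, no net growth; 0 to -100, cell death. Compounds scoring below 10 were considered active.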 Values without a mark were called inactive. Calls of active or inactive are those of the source.

The compounds below were run on HCC-2998 colon (assay: NCI-60 one-dose screen, 48 h (100 = growth as untreated, 0 = no growth, -100 = all killed)). Settings: 10 µM unless noted.

Row | Compound | growth
1 | O=C(NNC(=O)N1c2ccccc2C=Cc2ccccc21)c1ccc2ccccc2c1 | 102%
2 | CCOC(=O)C1C(=O)C=C(c2ccc(OC)cc2)CC1c1sc(N(C)Cc2ccccc2)nc1Cl (centres undefined) | 98.9%
3 | CCc1cnc(=S)n(-c2ccccc2)c1 | 86.5%
4 | CCN(CC)c1ccc2[nH]c3c(C(N)=O)cc(=O)c(=O)c=3oc2c1 | -5.4% (active)
5 | O=[N+]([O-])c1ccc(Sc2ncccn2)c([N+](=O)[O-])c1 | 66.2%
6 | C/C(=C\c1ccc(OCC(=O)O)c(Cl)c1Cl)[N+](=O)[O-] | 97.1%
7 | CC(C)CC1NC(C)(C)CO1 (centres undefined) | 102%
8 | CC(NNC(C)c1ccccc1)c1ccccc1 (centres undefined) | 103%
9 | CC(C)(C)n1cc(-c2ccnc(NCCCNS(=O)(=O)c3ccc(C(F)(F)F)cc3)c2)c(-c2cccc(O)c2)n1 | -63% (active)
10 | CC(C)(C)n1cc(-c2ccnc(NCCCNS(=O)(=O)c3ccc(Br)cc3)c2)c(-c2cccc(O)c2)n1 | -56.1% (active)
11 | Cn1cc(-c2cnc3ccc(NC(=O)Nc4ccc(F)c(Br)c4)cc3n2)cn1 | 49.2%
12 | CC(C)(C)c1[nH]nc2c1C(c1cc3ccccc3[nH]c1=O)Nc1cc(C(=O)Nc3ccc(Cl)cc3)ccc1N2 (centres undefined) | 86.3%
13 | O=C([O][Sn]([O]C(=O)c1ccccn1)([c]1ccccc1)[c]1ccccc1)c1ccccn1 | 88.3%
14 | CC(C)(C)n1cc(-c2ccnc(NCCCNS(=O)(=O)c3ccc(Cl)cc3)c2)c(-c2cccc(O)c2)n1 | -81.5% (active)
